From PubChem BioAssay (NCATS)
Results filed as inconclusive are left out. Entries that show only a call come without a potency. Active and inactive are the calls of the source. Calls follow the shape of the dose curve; as a rule, active = well fitted inhibition curve with a large enough effect; inconclusive = small, poorly fitted or top-dose-only effect; inactive = flat fitted curve, though single readings scatter. Where a SMILES comes first, the peptide text is derived from it. [ ]: non-standard residue; d: D form. pGlu = O=C1CC[C@@H](C(=O)O)N1; Thz = O=C(O)[C@@H]1CSCN1

Assays:
Test in all cases: qHTS profiling for inhibitors of Plasmodium falciparum proliferation (AID 504749); also: nearly all actives have a fitted effect of over 60% in size
Conditions in all cases: P. falciparum in erythrocytes, SYBR Green DNA, 72 h; series mostly up to 28.7 µM
[1] = tested on: CP247
Summary of the method: (§1)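 SYBR Green fluorescence of parasite DNA, read after lysis and overnight dark incubation, measured growth over 72 h in erythrocyte culture at 0.3% parasitemia and 2.5% hematocrit. Data normalised to DMSO and 0.29 uM artemisinin, with plate-drift correction.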

[2] = tested on: CP250
Summary of the method: as §1

[3] = tested on: CP252
Summary of the method: as §1

[4] = tested on: CP256
Summary of the method: as §1

[5] = tested on: CP260
Summary of the method: as §1

[6] = tested on: CP262
Summary of the method: as §1

[7] = tested on: CP265
Summary of the method: as §1

[8] = tested on: CP266
Summary of the method: as §1

[9] = tested on: CP268
Summary of the method: as §1

[10] = tested on: CP269
Summary of the method: as §1

[11] = tested on: CP286
Summary of the method: as §1

[12] = tested on: CP291
Summary of the method: as §1

[13] = tested on: CP297
Summary of the method: as §1

[14] = tested on: CP305
Summary of the method: as §1

[15] = tested on: CP315
Summary of the method: as §1

[16] = tested on: CP325
Summary of the method: as §1

[17] = tested on: CP329
Summary of the method: as §1

[18] = tested on: CP335
Summary of the method: as §1

[19] = tested on: DFO2036
Summary of the method: as §1

[20] = tested on: DIV14
Summary of the method: as §1
Potency is read from the fitted curve at half-maximal effect.

Compound	Potency [1]	Potency [2]	Potency [3]	Potency [4]	Potency [5]	Potency [6]	Potency [7]	Potency [8]	Potency [9]	Potency [10]	Potency [11]	Potency [12]	Potency [13]	Potency [14]	Potency [15]	Potency [16]	Potency [17]	Potency [18]	Potency [19]	Potency [20]
CC1(C)S[C@@H]2[C@H](NC(=O)[C@H](NC(=O)N3CCN(S(C)(=O)=O)C3=O)c3ccccc3)C(=O)N2[C@H]1C(=O)O	inactive	inactive	inactive	inactive	inactive	inactive	inactive	inactive	inactive	inactive	inactive	inactive	inactive	inactive	inactive	inactive	inactive	inactive	inactive	inactive
O=C(O)/C=C/C(O)c1ccc(Cl)cc1 (stereo not given)	inactive	inactive	inactive	inactive	inactive	inactive	inactive	inactive	inactive	inactive	inactive	inactive	inactive	inactive	inactive	inactive	inactive	inactive	inactive	inactive
CCCCCCCCCCCCCCCCCC(=O)O	inactive	inactive	inactive	inactive	inactive	inactive	inactive	inactive	inactive	inactive	inactive	inactive	inactive	inactive	inactive	inactive	inactive	inactive	inactive	inactive
CCCOC(=O)c1ccc(O)cc1	inactive	inactive	inactive	inactive	inactive	inactive	inactive	inactive	inactive	inactive	inactive	inactive	inactive	inactive	inactive	inactive	inactive	inactive	inactive	inactive
[O-][n+]1ccccc1SSc1cccc[n+]1[O-]	891 nM (active)	708 nM (active)	1000 nM (active)	2000 nM (active)	708 nM (active)	1070 nM (active)	1260 nM (active)	1510 nM (active)	849 nM (active)	1070 nM (active)	891 nM (active)	1200 nM (active)	1350 nM (active)	953 nM (active)	1690 nM (active)	953 nM (active)	1350 nM (active)	601 nM (active)	891 nM (active)	757 nM (active)
COc1cc(/C=C/C(=O)N2CCN(CC(=O)N3CCCC3)CC2)cc(OC)c1OC	inactive	inactive	inactive	inactive	inactive	inactive	inactive	inactive	inactive	inactive	inactive	inactive	inactive	inactive	inactive	inactive	inactive	inactive	inactive	
O=C1CC[C@@H](C(=O)N2CSC[C@H]2C(=O)O)N1 ([pGlu]-[Thz]-OH)	inactive	inactive	inactive	inactive	inactive	inactive	inactive	inactive	inactive	inactive	inactive	inactive	inactive	inactive	inactive	inactive	inactive	inactive	inactive	inactive
N=c1ccn2c(n1)O[C@H]1[C@H](O)[C@@H](CO)O[C@H]12	inactive	inactive	inactive	inactive	inactive	inactive	inactive	inactive	inactive	inactive	inactive	inactive		inactive	inactive	inactive	inactive	inactive	inactive	inactive
CCOC(=O)c1ccccc1O	inactive		inactive	inactive	inactive	inactive	inactive	inactive	inactive	inactive	inactive	inactive	inactive	inactive	inactive	inactive	inactive	inactive	inactive	inactive
O=C(O)Cc1ccc(-c2ccccc2)cc1	inactive	inactive	inactive	inactive	inactive	inactive	inactive	inactive	inactive	inactive	inactive	inactive	inactive	inactive	inactive	inactive	inactive		inactive	inactive
CCCSc1ccc2nc(NC(=O)OC)[nH]c2c1		inactive	inactive	inactive	inactive	inactive	inactive	inactive	inactive	inactive	inactive	inactive	inactive	inactive	inactive	inactive	inactive	inactive	inactive	inactive
